# Only a selection was taken, and the strongest signals are over-represented in it overall.
# Key:
# Test in all cases: glycan array binding signal (z-score within array); higher = stronger binding
# Details in all cases: glycan notation: IUPAC condensed, linker removed
# [1] = system: Neu5Ac(a2-6)Gal(b1-4)GlcNAc(b1-3)Gal(b1-4)GlcNAc(b1-3)Gal(b1-4)GlcNAc(b1-2)Man(a1-3)[Neu5Ac(a2-6)Gal(b1-4)GlcNAc(b1-3)Gal(b1-4)GlcNAc(b1-3)Gal(b1-4)GlcNAc(b1-2)Man(a1-6)]GalNAc
# In short: (§1)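 Glycan array data were curated from 3228 arrays in the Consortium for Functional Glycomics database and kept only where the protein sequence was available. Glycan names were converted to IUPAC-condensed notation, and columns mapping to the same glycan were averaged. The binding signal is a within-array Z-score, averaged across arrays of the same protein sequence at different concentrations or buffers and across linkers. Negative Z-scores can be read as non-binding.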
# [2] = system: Neu5Ac(a2-6)Gal(b1-4)GlcNAc(b1-3)Gal(b1-4)[Fuc(a1-3)]GlcNAc(b1-3)Gal(b1-4)[Fuc(a1-3)]GlcNAc
# In short: as §1
# [3] = system: Neu5Ac(a2-6)Gal(b1-4)GlcNAc(b1-3)Gal(b1-3)GlcNAc
# In short: as §1
# [4] = system: Neu5Ac(a2-6)Gal(b1-4)GlcNAc(b1-2)Man(a1-6)Man(b1-4)GlcNAc(b1-4)GlcNAc
# In short: as §1
# [5] = system: Neu5Ac(a2-6)Gal(b1-4)GlcNAc(b1-3)Gal(b1-4)GlcNAc(b1-6)[Gal(b1-3)]GalNAc
# In short: as §1
# [6] = system: Neu5Ac(a2-6)Gal(b1-4)GlcNAc(b1-2)[Neu5Ac(a2-3)Gal(b1-4)GlcNAc(b1-4)]Man(a1-3)[Neu5Ac(a2-3)Gal(b1-4)GlcNAc(b1-2)Man(a1-6)]Man(b1-4)GlcNAc(b1-4)GlcNAc
# In short: as §1
# [7] = system: Neu5Ac(a2-6)Gal(b1-4)GlcNAc(b1-2)[Neu5Ac(a2-6)Gal(b1-4)GlcNAc(b1-6)]Man(a1-6)[Neu5Ac(a2-6)Gal(b1-4)GlcNAc(b1-2)Man(a1-3)][GlcNAc(b1-4)]Man(b1-4)GlcNAc(b1-4)GlcNAc
# In short: as §1
# [8] = system: Neu5Ac(a2-6)Gal(b1-4)GlcNAc(b1-2)Man(a1-6)[Gal(b1-4)GlcNAc(b1-2)Man(a1-3)]Man(b1-4)GlcNAc(b1-4)GlcNAc
# In short: as §1
# [9] = system: Neu5Ac(a2-6)Gal(b1-4)GlcNAc(b1-3)Gal(b1-4)GlcNAc
# In short: as §1
# [10] = system: Neu5Ac(a2-6)Gal(b1-4)GlcNAc(b1-3)GalNAc
# In short: as §1
substance,measurement,setting,value
AgI/II Vhelical-GFP (Streptococcus mutans),glycan array binding signal (z-score),[1],1.12
same,glycan array binding signal (z-score),[2],1.26
LcI (Legionella pneumophila),glycan array binding signal (z-score),[3],0.02
"SiiE (Salmonella typhimurium), A0A0H3NVH0",glycan array binding signal (z-score),[3],2.56
Epa22,glycan array binding signal (z-score),[4],0.268
same,glycan array binding signal (z-score),[1],3.15
same,glycan array binding signal (z-score),[5],0.044
"MIC3-MAR1b (Eimeria tenella), B6VCV4",glycan array binding signal (z-score),[6],2.99
AgI/IIC123-GFP (Streptococcus mutans),glycan array binding signal (z-score),[7],3.72
"BambL (Burhholderia ambifaria), Q0B4G1",glycan array binding signal (z-score),[8],-0.317
"SpGH101 (Streptococcus pneumoniae), Q8DR60",glycan array binding signal (z-score),[9],-0.199
same,glycan array binding signal (z-score),[10],2.23
